Laboratory results as given in PubChem BioAssay (EPA / NIEHS).
Inconclusive results are not listed. Activity calls are given as the source filed them. Rule for the calls, unless noted: active = hit-call score of the fitted dose curve at least 0.9, where 1 is the maximum; inactive = score below 0.9.

Columns and labels:
[1] = biological target: Estrogen receptor (Homo sapiens) (UniProt P03372); test: CCTE_Deisenroth_AIME_96WELL_LUC_Active: CCTE's 96-well Estrogen Receptor Transactivation Assay with AIME metabolic competence (ERTA luciferase; metabolism positive), Deisenroth Lab (AID 2284023; active = hit-call score of the fitted dose curve at least 0.9, where 1 is the maximum)
How it was run: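 Metabolism-positive mode: induced rat hepatic S9 in alginate microspheres conditions test solutions (0.002 - 200 uM, 10 points) for 2 hours. VM7Luc4E2 ER luciferase reporter cells then exposed 24 h; positive-direction fit against 17beta-estradiol, n=4 typical.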

[2] = biological target: Estrogen receptor (Homo sapiens) (UniProt P03372); test: CCTE_Deisenroth_AIME_96WELL_LUC_Inactive: CCTE's 96-well Estrogen Receptor Transactivation Assay without AIME metabolic competence (ERTA luciferase; metabolism negative), Deisenroth Lab (AID 2284025; active = hit-call score of the fitted dose curve at least 0.9, where 1 is the maximum)
How it was run: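 Metabolism-negative arm: chemicals (0.002–200 uM, 10 points) incubated 2 h with alginate-water microspheres, then medium moved onto VM7Luc4E2 cells for 24 h luciferase read-out. Positive direction vs 17beta-estradiol; n≥4 experiments.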

[3] = CCTE_Deisenroth_AIME_96WELL_CTox_Active: Cytotoxicity Assessment (CTOX) in CCTE's 96-well Estrogen Receptor Transactivation Assay with AIME metabolic competence (metabolism positive), Deisenroth Lab (AID 2284028; active = hit-call score of the fitted dose curve at least 0.9, where 1 is the maximum)
How it was run: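 Cytotoxicity in VM7Luc4E2 breast cells after 24 h exposure to medium from a 2 h metabolic pre-incubation with induced rat hepatic S9 in alginate microspheres; fluorescent live-cell protease readout, 10-point series 0.002–200 uM, n=4.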

[4] = UKN5_HCS_SBAD2_cell_viability: Viability Assessment in the University of Konstanz (UKN) Leist Lab Neurite Outgrowth Assay in human iPSC-derived immature Dorsal Root Ganglia Neurons (UKN5) (AID 2284056)
How it was run: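 iPSC-derived immature peripheral neurons (SBAD2) seeded on Matrigel with CHIR99021, SU5402 and DAPT, dosed 1 h later for 24 h. Viability from Hoechst H-33342 and calcein-AM live staining, high-content imaging; bidirectional fit versus DMSO.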

[5] = UKN5_HCS_SBAD2_neurite_outgrowth: University of Konstanz (UKN) Leist Lab Neurite Outgrowth Assay in human iPSC-derived immature Dorsal Root Ganglia Neurons (UKN5) (AID 2284070); conditions: actives raise or lower the signal
How it was run: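 Neurite outgrowth is quantified as calcein-AM-labelled neurite area in human iPSC-derived peripheral neurons treated for 24 h, starting 1 h after plating in medium with CHIR99021 (1.5 uM), SU5402 (5 uM) and DAPT (5 uM).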

[6] = UKN4_HCS_LUHMES_neurite_outgrowth: University of Konstanz (UKN) Leist Lab Neurite Outgrowth Assay in human LUHMES cells (UKN4) (AID 2284206); conditions: actives raise or lower the signal
How it was run: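 Neurite area in dopaminergic-model LUHMES neurons is measured by high-content imaging of calcein-AM after 24 h treatment starting shortly after day-2 replating; Hoechst staining tracks viability.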

[7] = UKN4_HCS_LUHMES_cell_viability: Viability Assessment in the University of Konstanz (UKN) Leist Lab Neurite Outgrowth Assay in human LUHMES cells (UKN4) (AID 2284232)
How it was run: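 Measured in replated, 2-day-differentiated LUHMES cells treated 24 h; stained 30 min with H-33342 and calcein-AM before high-content imaging.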

[8] = test system: Brachyury (BRA) Protein Expression, Deisenroth Lab, TBXT (gene 6862); test: CCTE_Deisenroth_DEVTOX-GLR_legacy_Bra: (Legacy) CCTE's DevTox GLR-Endo Assay Evaluation of Brachyury (BRA) Protein Expression, Deisenroth Lab (AID 2284329)
How it was run: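 Percent Bra-positive cells, scored by high-content imaging against a threshold of 5x BMAD over the undifferentiated control median, with the 0.2% DMSO median subtracted. RUES2-GLR cultures were dosed twice at 24 h intervals across a 48 h differentiation, at 1 nM–200 uM in ten steps, with n=4 replicates.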

[9] = CCTE_Deisenroth_DEVTOX-GLR_legacy_CellCount: (Legacy) Viability Assessment in CCTE's DevTox GLR-Endo Assay, Deisenroth Lab (AID 2284331); conditions: actives raise or lower the signal
How it was run: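 Human pluripotent RUES2-GLR cells differentiated 48 h with two 24-h-interval exposures, 10-point 1 nM–200 uM series, 0.2% DMSO. Fixed nuclei counted by high-content imaging (5 fields/well); bidirectional fit vs DMSO, n≥4.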

[10] = test system: SRY-box transcription factor 17 (SOX17) Protein Expression, Deisenroth Lab, SOX17 (gene 64321); test: CCTE_Deisenroth_DEVTOX-GLR_legacy_Sox17: (Legacy) CCTE's DevTox GLR-Endo Assay Evaluation of SRY-box transcription factor 17 (SOX17) Protein Expression, Deisenroth Lab (AID 2284341); conditions: actives raise or lower the signal
How it was run: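 RUES2-GLR human pluripotent cells differentiated toward endoderm for 48 h, dosed twice at 24 h intervals (1 nM–200 uM, 10 points). Imaging gives % SOX17+ cells (intensity >5x BMAD above pluripotent control median); bidirectional fit versus 0.2% DMSO.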

[11] = test system: SRY-box transcription factor 2 (SOX2) Protein Expression, Deisenroth Lab, SOX2 (gene 6657); test: CCTE_Deisenroth_DEVTOX-GLR_legacy_Sox2: (Legacy) CCTE's DevTox GLR-Endo Assay Evaluation of SRY-box transcription factor 2 (SOX2) Protein Expression, Deisenroth Lab (AID 2284346)
How it was run: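 Percent Sox2-positive cells was scored by high-content imaging of 5 fields per well. Positivity cutoff was 5x BMAD over the directed endoderm control, and the DMSO median was subtracted. Cells were RUES2-GLR, dosed twice at 24-h intervals over 48 h of differentiation (1 nM-200 uM).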

[12] = test system: SRY-box transcription factor 2 (SOX2) Protein Expression, Deisenroth Lab, SOX2 (gene 6657); test: CCTE_Deisenroth_DEVTOX-GLR_Endo_SOX2: CCTE's DevTox GLR-Endo Assay Evaluation of SRY-box transcription factor 2 (SOX2) Protein Expression, Deisenroth Lab (AID 2284412; active = hit-call score of the fitted dose curve at least 0.9, where 1 is the maximum)
How it was run: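 Endpoint is percent SOX2-positive cells (SOX2+ count/total cells) minus 0.2% DMSO control, from high-content imaging of fixed, nuclear-stained RUES2-GLR cells. Dosing twice at 24 h intervals over 48 h differentiation, 1 nM–200 uM in 10 points.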

[13] = test system: SRY-box transcription factor 17 (SOX17) Protein Expression, Deisenroth Lab, SOX17 (gene 64321); test: CCTE_Deisenroth_DEVTOX-GLR_Endo_SOX17: CCTE's DevTox GLR-Endo Assay Evaluation of SRY-box transcription factor 17 (SOX17) Protein Expression, Deisenroth Lab (AID 2284413)
How it was run: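 RUES2-GLR human pluripotent cells were seeded 24 h, then differentiated toward endoderm for 48 h with two chemical exposures 24 h apart (10-point series, 1 nM - 200 uM). Nuclei-stained fixed cells were imaged; endpoint is percent change in SOX17+ cells versus 0.2% DMSO.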

[14] = test system: Brachyury (BRA) Protein Expression, TBXT (gene 6862); test: CCTE_Deisenroth_DEVTOX-GLR_Endo_BRA: CCTE's DevTox GLR-Endo Assay Evaluation of Brachyury (BRA) Protein Expression, Deisenroth Lab (AID 2284417)
How it was run: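 RUES2-GLR pluripotent cells differentiated 48 h with two chemical exposures 24 h apart, 10-point range 1 nM - 200 uM. Percentage of BRA+ cells per total count by high-content imaging, minus 0.2% DMSO control.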

[15] = CCTE_Deisenroth_DEVTOX-GLR_Endo_CellCount: Viability Assessment in CCTE's DevTox GLR-Endo Assay, Deisenroth Lab (AID 2284420)
How it was run: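 RUES2-GLR pluripotent cells seeded 24 h, then differentiated 48 h in defined media with two chemical exposures 24 h apart. Nuclei counted by high-content imaging; 10-point 1 nM–200 uM series; percent change versus 0.2% DMSO.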

[16] = test system: SRY-box transcription factor 2 (SOX2) Protein Expression, Deisenroth Lab, SOX2 (gene 6657); test: CCTE_Deisenroth_DEVTOX-GLR_Pluri_SOX2: CCTE's DevTox GLR-Pluri Assay Evaluation of SRY-box transcription factor 2 (SOX2) Protein Expression, Deisenroth Lab (AID 2284428)
How it was run: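 RUES2-GLR human pluripotent cells, two exposures 24 h apart over 48 h differentiation; 10-point series 1 nM - 200 uM. High-content imaging gives SOX2+ cells divided by cell count, reported as percent change versus 0.2% DMSO.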

[17] = test system: Brachyury (BRA) Protein Expression, Deisenroth Lab, TBXT (gene 6862); test: CCTE_Deisenroth_DEVTOX-GLR_Pluri_BRA: CCTE's DevTox GLR-Pluri Assay Evaluation of Brachyury (BRA) Protein Expression, Deisenroth Lab (AID 2284429; active = hit-call score of the fitted dose curve at least 0.9, where 1 is the maximum)
How it was run: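 Percent BRA+ cells (BRA+ count over total cells) by high-content imaging of fixed RUES2-GLR cultures, corrected by 0.2% DMSO control. Cells received two doses over 48-hour differentiation, 1 nM–200 uM, n=4 experiments.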

[18] = CCTE_Deisenroth_DEVTOX-GLR_Pluri_CellCount: Viability Assessment in CCTE's DevTox GLR-Pluri Assay Evaluation of Total Cell Counts, Deisenroth Lab (AID 2284430)
How it was run: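 Cytotoxicity readout: fluorescent nuclei counts by high-content imaging, expressed as percent change relative to 0.2% DMSO. Human RUES2-GLR pluripotent line differentiated 48 h, dosed twice at 24-h intervals across 1 nM - 200 uM (10 points).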

Measured: AC50

Estrogen receptor (Homo sapiens), sequence (P03372 whole entry, looked up): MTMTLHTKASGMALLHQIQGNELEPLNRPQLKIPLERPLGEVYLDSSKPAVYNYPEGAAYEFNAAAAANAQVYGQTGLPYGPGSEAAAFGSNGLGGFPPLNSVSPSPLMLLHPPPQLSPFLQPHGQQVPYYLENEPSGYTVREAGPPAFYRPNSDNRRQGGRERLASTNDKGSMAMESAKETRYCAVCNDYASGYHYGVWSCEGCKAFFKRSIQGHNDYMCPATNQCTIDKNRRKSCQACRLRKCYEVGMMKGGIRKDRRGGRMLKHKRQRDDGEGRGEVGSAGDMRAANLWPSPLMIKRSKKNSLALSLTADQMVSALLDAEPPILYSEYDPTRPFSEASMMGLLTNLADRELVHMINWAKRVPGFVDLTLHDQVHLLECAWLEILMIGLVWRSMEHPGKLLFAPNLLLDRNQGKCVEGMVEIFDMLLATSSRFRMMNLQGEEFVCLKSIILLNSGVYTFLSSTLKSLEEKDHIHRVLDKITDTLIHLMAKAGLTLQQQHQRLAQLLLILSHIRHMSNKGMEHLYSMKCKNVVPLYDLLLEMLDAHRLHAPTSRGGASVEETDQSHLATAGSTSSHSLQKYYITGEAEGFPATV

c1ccc(CCCc2ccccc2)cc1
inactive: [1] | [3]
active: [2] 37.4 µM

Cc1ccccc1
inactive: [4] | [5] | [6] | [7]

Oc1cc(O)c2c(c1)O[C@H](c1ccc(O)c(O)c1)[C@@H](O)C2
active: [9] 167 µM | [10] 144 µM | [13] 146 µM | [14] 0.000133 µM | [15] 167 µM | [16] 5.13 µM | [17] 157 µM
inactive: [8] | [11] | [12] | [18]
